Measured values reported in the supplement of paper PMC6555819.

Assays:
Test in all cases: PBM binding z-score (relative to random genomic background probes); higher = stronger binding; sequences stand for … in GC…GCGATTGACAGCGTAGAATGAAGG
[1] = test system: FXR:RXRa (NR concentration 270 nM, RXRa partner concentration 90 nM)
Procedure, shortened: (§1)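 Each nuclear receptor dimer, without ligand, was incubated for 1 h on custom Agilent 4×180K protein-binding microarrays. Binding was detected with antibodies against each partner (one per run), and scanned fluorescence was regression-normalized. The binding z-scores are referenced to random human genomic background probes.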

[2] = test system: LXRa:RXRa (NR concentration 270 nM, RXRa partner concentration 90 nM)
Procedure, shortened: as §1

[3] = test system: LXRa homodimer (NR concentration 270 nM)
Procedure, shortened: as §1

[4] = test system: LXRb:RXRa (NR concentration 270 nM, RXRa partner concentration 90 nM)
Procedure, shortened: as §1

[5] = test system: LXRb homodimer (NR concentration 270 nM)
Procedure, shortened: as §1

[6] = test system: PPARa:RXRa (NR concentration 270 nM, RXRa partner concentration 90 nM)
Procedure, shortened: as §1

[7] = test system: PPARg:RXRa (NR concentration 180 nM, RXRa partner concentration 90 nM)
Procedure, shortened: as §1

[8] = test system: PPARg:RXRa 270nM:90nM, anti-RXR (NR concentration 270 nM, RXRa partner concentration 90 nM)
Procedure, shortened: as §1

[9] = test system: PPARg:RXRa 30nM:10nM, anti-RXR (NR concentration 30 nM, RXRa partner concentration 10 nM)
Procedure, shortened: as §1

[10] = test system: PPARg:RXRa 90nM:30nM, anti-RXR (NR concentration 90 nM, RXRa partner concentration 30 nM)
Procedure, shortened: as §1

[11] = test system: PPARg:RXRa DBDmut IVT, anti-RXR (DBD mutation: RXRa K156A/R161A, NR concentration 270 nM, RXRa partner concentration 90 nM)
Procedure, shortened: as §1

[12] = test system: PPARg:RXRa IVT, anti-PPARg (NR concentration 270 nM, RXRa partner concentration 90 nM)
Procedure, shortened: as §1

[13] = test system: PPARg DBDmut:RXRa IVT, anti-PPARg (DBD mutation: PPARg1 K132A/R137A, NR concentration 270 nM, RXRa partner concentration 90 nM)
Procedure, shortened: as §1

[14] = test system: PPARg DBDmut IVT, anti-PPARg (DBD mutation: PPARg1 K132A/R137A, NR concentration 270 nM)
Procedure, shortened: as §1

[15] = test system: PPARg homodimer (NR concentration 180 nM)
Procedure, shortened: as §1

[16] = test system: PXR:RXRa (NR concentration 270 nM, RXRa partner concentration 90 nM)
Procedure, shortened: as §1

[17] = test system: PXR homodimer (NR concentration 270 nM)
Procedure, shortened: as §1

[18] = test system: RARa:RXR (NR concentration 270 nM, RXRa partner concentration 90 nM)
Procedure, shortened: as §1

[19] = test system: RARa homodimer (NR concentration 270 nM)
Procedure, shortened: as §1

Sequence | PBM binding z-score [1] | PBM binding z-score [2] | PBM binding z-score [3] | PBM binding z-score [4] | PBM binding z-score [5] | PBM binding z-score [6] | PBM binding z-score [7] | PBM binding z-score [8] | PBM binding z-score [9] | PBM binding z-score [10] | PBM binding z-score [11] | PBM binding z-score [12] | PBM binding z-score [13] | PBM binding z-score [14] | PBM binding z-score [15] | PBM binding z-score [16] | PBM binding z-score [17] | PBM binding z-score [18] | PBM binding z-score [19]
AGTCAAAGGTCAGGACGAGGTAACGTAAAGCACG | 7.52 | 5.96 | 0.926 | 4.9 | 1.48 | 6.17 | 8.88 | 7.95 | 4.99 | 7.2 | 3.25 | 5.65 | 0.687 | 0.49 | 4.08 | 4.9 | 0.639 | 5.78 | 2.25
CGTCCAAGGTCAATGCAAGGTCAGTGAAAGCATT | 7.23 | 5.69 | 4.1 | 5.16 | 1.06 | 5.79 | 4.73 | 5.14 | 2.05 | 3.82 | 3.53 | 4.28 | 0.246 | 0.606 | 5.89 | 6.14 | 2.19 | 6.91 | 2.02
ATCGAATGGTCGAAGGTGAGTATACCCACCCGAA | -0.229 | -0.228 | -0.451 | -0.362 | -0.158 | 0.153 | 1.07 | 1.34 | 0.48 | 1.31 | -0.883 | 0.182 | 0.483 | 0.223 | 0.138 | -0.0379 | -0.408 | 0.334 | 0.141
CGTGCAAGGTCAGAGAGGTCAGTGAATGCCGAGT | 6.42 | 5.22 | 3.35 | 4.61 | 0.199 | 5.16 | 3.9 | 4.62 | 1.19 | 3.09 | 2.79 | 3.68 | 0.231 | -0.338 | 2.85 | 6.05 | 11.2 | 5.42 | 0.698
TAGCCTAGGTCAGATCGGGGCAGTATACGCTATA | 3.05 | 1.42 | -0.378 | 1.22 | 0.212 | 1.93 | 0.989 | 1.43 | 0.0966 | 0.842 | 1.23 | 1.66 | 0.079 | -0.613 | -0.167 | 1.89 | -0.84 | 0.828 | -0.404
CGAACTAGGACATCCAGGACAGTGAATACATTGA | 0.00191 | -0.483 | 0.0183 | -0.213 | -0.407 | 0.451 | 1.35 | 0.774 | 0.322 | 0.462 | 5.1 | 4.07 | 0.493 | 0.652 | 0.302 | -0.363 | 0.206 | 0.00684 | 0.136
ACTAGTTGGTAAGCTGAGGTCACACACAATTCGG | 2.58 | 3.17 | 2.68 | 3.35 | 0.606 | 3.57 | 1.54 | 1.96 | 0.653 | 1.13 | 0.595 | 1.93 | 1 | 0.246 | 2.25 | 4.72 | 1.85 | 4.42 | 1.2
GCTGCAAGGTCAACTGATGGTCAGCTAAAGCTCG | 7.53 | 5.93 | 0.917 | 4.54 | 1.33 | 5.97 | 4.81 | 5.67 | 1.77 | 3.97 | 3.15 | 3.5 | 0.338 | -0.136 | 2.93 | 4.58 | 0.331 | 5.36 | 0.743
TAGCCTAGGTCAGATCGGGCCAGTCTACGCTATA | 1.89 | 1.15 | -0.542 | 0.223 | -0.401 | 1.82 | 0.647 | 0.822 | -0.388 | 0.205 | 0.403 | 1.41 | -0.912 | -0.787 | -0.159 | 1.18 | -0.895 | 1.05 | -1.11
AGTCCAAGTTCACTAGGTAACGTAAGATTCAGCT | 1.35 | 1.68 | 0.49 | 0.985 | 0.056 | 2.69 | 2.6 | 2.95 | 0.796 | 1.91 | 2.21 | 3.58 | 1.01 | 0.63 | 0.72 | 2.45 | 2.13 | 1.17 | 0.555
ATCGGAAGGTCGAGGTGAGTATAGAGAAAGGGAA | 2.07 | 1.65 | -0.107 | 1.23 | 0.134 | 2.5 | 1.23 | 1.33 | 0.513 | 0.876 | 0.383 | 1.36 | 0.811 | 0.693 | 1.44 | 1.1 | 0.218 | 1.59 | 0.522
CGTCCAAGGGCAGCAGGTCAGTGAAAGCGACGTG | 0.137 | -0.0372 | -0.847 | -0.105 | -1.37 | 0.938 | 0.305 | 0.501 | -0.617 | -0.019 | 0.8 | 0.701 | -0.933 | -1.17 | 0.592 | 0.274 | -0.825 | 0.723 | -0.64
AATACAGGATCACTAGGCCAGAGTAGGTACGAAT | -0.102 | -0.204 | -0.28 | -0.407 | -0.237 | 0.128 | 1.19 | 0.718 | 0.264 | 0.869 | 0.409 | 1.29 | 1.21 | 0.197 | 0.314 | -0.236 | 0.366 | -0.456 | 0.395
TCTAGGAGGACACGAAGGTCAGAGCTTTCCAGAG | 1.27 | 0.762 | 0.19 | 0.856 | -0.833 | 2.05 | 0.882 | 2.09 | 2.49 | 2.5 | 1.91 | 1.99 | -0.157 | -1.05 | 0.55 | 1.72 | 0.568 | 1.83 | -0.482
AATACAGGGACATCGTAGGCCAGAGTACGCACAG | -0.0851 | -0.29 | 0.107 | -0.465 | 0.118 | -0.329 | 1.07 | -0.124 | 0.0369 | 0.0571 | -0.376 | 0.372 | 0.226 | 0.0255 | -0.207 | -0.16 | 0.0295 | -0.225 | 0.123
